# High-throughput results deposited in PubChem by National Center for Advancing Translational Sciences (NCATS).
# A selection: hits, their analogues and other compounds. The true share with any hit is near 10%.
# NPR1 antag – blocks ANP-stimulated signaling of human Npr1 receptor; P16066; HEK293 hNpr1 GloSensor cGMP, ANP-stimulated luminescence; Potency, µM (doses to about 46.3 µM), for inactives: top-dose activity change, negative = inhibition, most hits filed as inhibitors; actives 1.6% (n = 76,000); AID 1347048; calls by dose curve; also: nearly all actives have a fitted effect of over 60% in size
#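 Compound pre-incubated 30 min at room temperature on GloSensor-loaded HEK293 cells stably carrying hNpr1 and the pGS-40F cGMP biosensor. Stimulation uses hNppA at 0.1 nM final; luminescence is taken at baseline and 20 min post-agonist.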
# GPT2 inhibitor – GPT2 alanine aminotransferase inhibition; Recombinant GPT2, coupled pyruvate oxidase/HRP Amplex Red fluorescence; Q8TD30; actives 0.25% (n = 100,000); Potency, µM (series often up to 57.7 µM), inactives show at the highest dose activity change, negative = inhibition, usual class: inhibitors; also: nearly all actives have a fitted effect of over 60% in size
#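 Fluorescence of coupled pyruvate oxidase/HRP/Amplex Red system (50uM Amplex, 30 min, dark) reports pyruvate formed by GPT2. Enzyme reaction: 10ng/uL GPT2, 2mM L-alanine, 250uM a-KG, 30 min room temperature, pH 7.5; 50uM AOA control.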
# Luciferase inh – blocks purified firefly luciferase enzyme activity; Potency, µM (doses to about 115 µM), usual class: inhibitors; P08659; actives 2.5% (n = 76,000); purified P. pyralis luciferase, luminescence, biochemical; also: nearly all actives have a fitted effect of over 65% in size
#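 Biochemical qHTS: compound (6-point titration) added to 10uM D-luciferin plus 10uM ATP in Tris acetate pH 7.5 buffer with Mg, Tween-20 and BSA, then purified enzyme at 10nM; light output imaged.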
# HEK293 tox – cytotoxic compounds in HEK 293 cells | HEK 293 viability, ATP luminescence (CellTiter-Glo), 48-72 h | Potency, µM (highest dose often 115 µM), for the others: top-dose activity change, negative = cytotoxicity, actives largely listed as inhibitors | actives 6.6% (n = 94,000); also: nearly all actives have a fitted effect of over 60% in size
#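 Viability of HEK 293 cells, plated at 250 cells/well, was judged by cellular ATP after compound treatment for 48 or 72 hr. Luminescence was imaged 10 min after CellTiter-Glo addition at room temperature.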
# 3T3 cytotox – cytotoxic compounds in NIH 3T3 cells. NIH 3T3 viability, CellTiter-Glo ATP luminescence, 48-72 h. Potency, µM (series often up to 96.7 µM), for the others: at the highest dose activity change, negative = cytotoxicity, hits mostly inhibitors. actives 4.3% (n = 94,000); also: nearly all actives have a fitted effect of over 55% in size
#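 Cytotoxicity is measured as loss of cellular ATP: NIH 3T3 cells (400/well) are exposed to compound for 48 or 72 hr at 37 °C, then CellTiter-Glo luminescence is imaged after 10 min at room temperature.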
# * = called active by the depositor; i = inactive; ? = inconclusive; . = no result shown; [ ] = remark or other dose. Unless noted, calls follow the shape of the dose curve; as a rule, active = well fitted curve in the direction sought with a large enough effect; inconclusive = small, poorly fitted or top-dose-only effect, or another doubt; inactive = no such curve, though single readings can be large; an effect the other way counts as inactive or inconclusive. % is scaled to controls: 0 for no effect and ±100 for the full control effect; potency is read from the fitted curve at half-maximal effect.
SMILES,NPR1 antag,GPT2 inhibitor,Luciferase inh,HEK293 tox,3T3 cytotox
Cc1csc2c(N[C@@H](C)CN3CCN(S(=O)(=O)c4ccc(Cl)c(Cl)c4)CC3)ncnc12,.,2%,.,.,.
CCC1=C(C(=O)OC)C(c2ccc(C)cc2C)N2C(CC(=O)N3CCCCC3C)=CSC2=N1 (configuration not stated),-12%,i,i,?,?
OC1(c2csc(CN3CCN(c4ccccn4)CC3)n2)CCN(C2CCCC2)CC1,2%[70.6 µM],-1%[88.5 µM],i,-26%[172 µM],-7%[174 µM]
O=C(NCc1ccc(C(F)(F)F)cc1)C1CCCN1c1nccc(Nc2ccccc2F)n1 (configuration not stated),.,4%,.,?,?
O=C(NCc1cccc(C(F)(F)F)c1)c1nc2sccn2c1-c1cccc(C(F)(F)F)c1,.,i,.,35µM*,?
Fc1ccc(-c2cc(CC3(NCc4ccco4)COC3)no2)cc1,-15%[70.6 µM],-4%[88.5 µM],i,89µM*,?
O=C(NCc1ccc(Cl)cc1)c1cc2cccnn2n1,0%[70.6 µM],4%[88.5 µM],45µM*,?,?
Cc1ccc(Nc2ccnc(N3CCC(C(=O)NCC(F)(F)F)CC3)n2)cc1,.,-9%,.,?,?
COc1ccc(-n2c(=O)c3c(n2Cc2ccccc2)CN(C(=O)c2ccnn2C)CC3)cc1,-2%,i,i,-5%,35µM*
Cn1ncc2c(C(=O)NCCc3cccc(F)c3)cc(-c3ccccc3C(F)(F)F)nc21,.,.,.,40µM*,?
O=C(NCc1cccc(C(F)(F)F)c1)C1CN(C2CCCCC2)C(=O)N1 (configuration not stated),.,-2%,.,?,?
COc1ccccc1CC(=O)Nc1ccc2c(N3CCCCC3)ncnc2c1,?,-3%,i,25µM*,?
COc1cccc(CN2CCNc3cc(-c4ccccc4)ncc3C2)c1,-1%[70.6 µM],-12%[88.5 µM],40µM*,?,?
Cc1ccc(-c2cccc(CN3CCCC3C(=O)NCc3cccc(F)c3)c2)cc1Cl (configuration not stated),.,.,.,45µM*,?
Cc1ccc2oc([C@H]3CCN(Cc4ccc(C(=O)O)cc4)C3)nc2c1,2%[70.6 µM],-1%[88.5 µM],71µM*,-7%[172 µM],?
O=C(NC1CC1)c1nc2cccnc2n(C2CCCC2)c1=O,.,i,.,1%[172 µM],-23%[138 µM]
O=C(N[C@H]1[C@H](O)[C@H](O)C[C@@H]1c1ccc(C(F)(F)F)cc1)c1ccc2c(c1)OCCO2,0%[70.6 µM],-6%[88.5 µM],?,?,100µM*
OC(c1nc(Nc2ccc(Cl)cc2)n[nH]1)C1CC1 (configuration not stated),-23%[70.6 µM],i,22µM*,?,?
CCn1ccc(C(=O)N2CCC3(CC2)CC(c2nnc(COC)o2)N(C)C3)n1 (configuration not stated),.,4%,.,i,-2%
Cc1nnc2ccc(N3CCCC(NS(C)(=O)=O)C3)nn12 (configuration not stated),.,.,.,4%[172 µM],-5%[138 µM]
Cn1ncc2c(C(=O)NCc3cccs3)cc(-c3cccnc3)nc21,.,i,.,?,?
Cc1ccccc1CC(=O)N1CCCN(c2cc(-c3ccc(Cl)cc3)[nH]n2)CC1,0%,?,i,?,?
CCCn1c(C)c(CC(=O)N(C)Cc2cccnc2)c2c1CC(C)(C)CC2=O,4%,i,i,6%,i
Cc1ccc(CN2CC[C@H](c3nc4ccc(C(F)(F)F)cc4[nH]3)C2)cc1,?,-30%[88.5 µM],i,40µM*,28µM*
Cc1ccc(CC(=O)N2CCC(c3n[nH]c(=O)n3-c3ccccc3)CC2)cc1,0%,4%,i,-7%,35µM*
Cc1cccc2c1nc1n2[C@@H](CNCc2ccc(C#N)cc2)COC1,?,i,i,?,?
COc1cc(OC)c(OC)cc1CN1CCc2nc(N3CCOCC3)[nH]c(=O)c2CC1,.,i,.,-8%,-12%
O=C(NCCc1ccc(Cl)cc1)c1nc(-c2cccc(C(F)(F)F)c2)c2cnccn12,-2%,?,i,?,?
CC(C)Cn1c(=O)c(C(=O)N2CCN(C(=O)c3ccccc3Cl)CC2)nc2cccnc21,.,i,.,i,-29%
